We go through 40 molecules from PubChem BioAssay (NCI).

The panel holds about 83,000 compounds, 20% with a hit somewhere; the sample as a whole holds those more often.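 Cell lines were cultured in 96-well plates, exposed to a single compound concentration, and assessed for percent growth 48 hours later.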 Active and inactive are the calls of the source.

This assay deals with OVCAR-3 ovarian. The assay can be described thus: NCI-60 one-dose screen, 48 h (100 = growth as untreated, 0 = no growth, -100 = all killed). The note with it: 10 µM unless noted. Here is the method:
Growth inhibition of the OVCAR-3 human tumor cell line is measured as a screen for anti-cancer activity. Cells are grown in 96 well plates and exposed to the test compound for 48 hours. Compounds are tested at a single concentration, which is 10^-5 M for most compounds. The reported endpoint is percent growth (GI% or GIPRCNT), where numbers from 0 - 100% represent growth inhibition, and numbers from -100% - 0 represent cell death. For example, a value of 40 represents 60% growth inhibition. A value of 0 means no net growth occurred over the course of the experiment. A value of -40 indicates 40% of cells at the beginning of the experiment died by the end of the experiment. A value of -100 means all cells are dead at the end of the experiment.
NCI-60 Human Tumor Cell Lines Screen was performed using the standard one-dose NCI protocol, which is described in more detail at https://dtp.cancer.gov/discovery_development/nci-60/default.htm.
Compounds with GIPRCNT values below 10 were considered active. Activity score was based on GIPRCNT using the following formula: […]
Score is 0 for GIPRCNT values of 100 or above, 50 for GIPRCNT values of 0, and 100 for GIPRCNT values of -100.
Consider `COC(=O)C1=C(C(=O)ON)C2C=CC1(C(Cc1ccccc1)Nc1ccccc1)O2` (stereo not given), for which the growth was -100% (active).

On to `CCCCCCCC(=O)OCC/C=C/C1OC1C1OC(=O)/C=C\C=C\C(=O)N(C(C)=O)C(=O)/C=C(/C)CCC2OC2C1OC(=O)NC(C)=O` (stereo not given), for which the growth was 61.2% (inactive). With `COc1cc(C(=O)Nc2cc3c(cc2Oc2cc(C)cc(C)c2)C(=O)N(C)[C@@H](CC(=O)N(C)O)C(=O)N3)c(Br)c(OC)c1OC`, the growth was -35.5% (active).

On to `COc1ccc(/C=C/c2nc(Nc3ccc(Cl)cc3)c3ccccc3n2)cc1`, for which the growth is 67.2% (inactive).

In the case of `CC1(C)c2[nH]c3ccccc3c2C[C@]2(C)[C@H]3C(=O)C=C4[C@@H]5C[C@@](C)(C(N)=O)CC[C@]5(C)CC[C@@]4(C)[C@]3(C)CC[C@@H]12`, the growth was 69.9% (inactive). Regarding `Nc1c(S(=O)(=O)O)cc2c3c(cccc13)C(=O)OC2=O`, the growth was 95% (inactive). On to `CCCOC(=O)N[C@H]1CCc2cc(OC)c(OC)c(OC)c2-c2ccc(SC)c(=O)cc21`, for which the growth is -42.1% (active). Regarding `O=C(Nc1ccccc1)Nc1ccc2cc3ccc(NC(=O)Nc4ccccc4)cc3nc2c1`, the growth was -11.6% (active). Turning to `COc1ccc(/C=C/c2nc(Nc3cccc(NC(C)=O)c3)c3ccccc3n2)cc1`, the growth was 97.7% (inactive).

Regarding `O=C(Nc1ccccc1C(=O)N/N=C(\c1ccccc1)c1ccccn1)c1ccc(F)cc1`, the growth is 18.1% (inactive).

In the case of `NS(=O)(=O)c1ccc(CCn2c(SCC(=O)c3ccc(Cl)cc3)nc3ccccc3c2=O)cc1`, the growth is 109% (inactive). `COc1cc(/C=C/C(=O)c2nc3cc(F)ccc3nc2C)cc(OC)c1OC`: the growth is 55.3% (inactive). With `O=[N+]([O-])CC(c1ccccc1)c1c[nH]c2ccccc12` (stereo not given), the growth was 42.4% (inactive). In the case of `O=S(=O)(NCCCNc1nccc(-c2c(-c3cccc(O)c3)nc3occn23)n1)c1ccc(Cl)cc1` it was 93.2% (inactive). For `Cn1cc(-c2nc(-c3c[nH]c4c(Cl)nccc34)cs2)c2cc(Br)ccc21` the value was 111% (inactive); for `CCOC(=O)/C(C#N)=C1/NNC(=Nc2cccnc2)S1`, 101% (inactive); for `C=CCn1c(-c2ccc(-c3nc4ccc(C)cc4[nH]3)cc2)n[nH]c1=S`, 112% (inactive).

As for `CCCCCCCCOc1ccc(/C=N/Nc2cc(C)nc3ccc(Br)cc23)cc1`, the growth is 67.1% (inactive). Regarding `CSc1nc2sc3cccc(Cl)c3n2c(=N)c1C#N`, the growth was 110% (inactive). As for `OCc1cnc2ccccc2c1NC1CCCCCC1`, the growth is 89.5% (inactive). `Cc1cc(C)c(S(=O)(=O)Oc2ccccc2[N+](=O)[O-])c(C)c1`: the growth was -24.1% (active). `Nc1c(C(=O)Nc2cccc3cnccc23)sc2nc3c(cc12)CN(Cc1ccccc1)CC3`: the growth is 108% (inactive). In the case of `O=C(C1CCC1)N1N=C(c2ccc(-n3ccc(C(F)(F)F)n3)cc2)CC1c1ccc[nH]1` (stereo not given), the growth was 107% (inactive). In the case of `COc1ccc(/C=C2\Oc3cc(OCCCCCN4CCCCC4)ccc3C2=O)cc1OC`, the growth is 82.8% (inactive).

Turning to `COc1cc2nc(-c3ccc(C(F)(F)F)cc3)cc(OCCN3CCCCC3)c2cc1OC`, the growth is 89.7% (inactive). For the molecule `NC(=NCc1ccccc1)C(N=Nc1ccccc1)C(=O)NCc1ccccc1` (stereo not given), the growth was 88.8% (inactive). In the case of `ClC1=C(Br)C(Br)(Br)C(=C(Br)Br)C1(Br)Br` it was 75% (inactive).

Turning to `Cc1nc2sccn2c1-c1cn2ccsc2n1`, the growth is 85.8% (inactive).

On to `COc1cc(C2C3=C(COC3=O)N(CCO)c3cc4c(cc32)CCC4)cc(OC)c1OC` (stereo not given), for which the growth was -33.4% (active). In the case of `Cc1cccc(NC(=O)Nc2ccc(-c3ccc4c(c3)NC(=O)/C4=C\c3ccc[nH]3)cc2)c1`, the growth was 103% (inactive). In the case of `Cc1cccc(C)c1N=c1oc2ccc(Cl)cc2nc1-c1ccccc1O` it was 102% (inactive); in that of `COC(=O)C1=C(C(=O)ON)[C@@H]2C=C[C@@]1([C@@H](Cc1ccccc1)Nc1ccccc1)O2`, -79.1% (active).

For the molecule `O=C(Cc1ccccc1)NNc1nc(Cl)nc(N2CCN(C(c3ccccc3)c3ccccc3)CC2)n1`, the growth was 101% (inactive). Regarding `O=S(=O)(NCCNc1nccc(-c2c(-c3cccc(O)c3)nc3occn23)n1)c1ccccc1`, the growth was 97.9% (inactive). `Cn1cc(CC2CC(=O)N(c3ccccc3)C2=O)sc1=NC(=O)c1ccccc1` (stereo not given): the growth is 99.2% (inactive).

Turning to `O=C1c2ccc3c4c(ccc(c24)C(=O)N1CCCNCc1ccccc1F)C(=O)N(CCCNCc1ccccc1F)C3=O`, the growth was -63% (active). For the molecule `CCCN1[C@@H]2CC[C@H]1/C(=C\c1ccc(OC)c(OC)c1)C(=O)/C2=C/c1ccc(OC)c(OC)c1`, the growth is 56.9% (inactive).

`O=C1NN(C(=O)c2ccccc2)C(c2ccc(Cl)c(Cl)c2)=C/C1=C\c1ccc([N+](=O)[O-])cc1`: the growth is 86.6% (inactive). `O=C(Cn1c[n+](CC(=O)c2ccc([N+](=O)[O-])cc2)c2ccccc21)Nc1cccc2cccnc12`: the growth is 38.6% (inactive). `C=CC(=O)N[C@@H](/C=C/C(=O)OCC)Cc1ccc(-c2cc(Cl)cc(Cl)c2)cc1`: the growth is 13.5% (inactive).
